# Over roughly 2,900 compounds, “NF-kB SEAP reporter activity, fold change vs agonist alone” has its median near 0.99; the highest 2% begin near 2.6. The entries come from a sample that favours the highest values as a whole.
# Legend:
# [1] = tested on: RAW-Dual; experiment: NF-kB SEAP reporter activity, fold change vs agonist alone; cytotoxicity flag (confluency mask): not cytotoxic; higher = enhanced NF-kB activity
# Procedure, shortened: (§1)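 Reporter activity is given as fold change relative to agonist-alone wells. To measure it, 50 nL of library stock was pin-tooled onto RAW-Dual macrophages (50,000 cells/well, DMEM, 384-well plates), a PRR agonist followed 1 h later, and cells stayed at 37 °C, 5% CO2. Twenty hours on, supernatant was assayed for IRF (QuantiLuc luminescence) and NF-κB (QuantiBlue, 620 nm absorbance), and wells under 70% of agonist-control IncuCyte confluency in both mask sets were marked cytotoxic.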
# [2] = tested on: RAW-Dual; experiment: NF-kB SEAP reporter activity, fold change vs agonist alone; higher = enhanced NF-kB activity; conditions: library stock concentration (final ~1000-fold dilution): 10 mM
# Procedure, shortened: as §1
# [3] = tested on: RAW-Dual; experiment: NF-kB SEAP reporter activity, fold change vs agonist alone; cytotoxicity flag (confluency mask): cytotoxic (confluency <70% of control); higher = enhanced NF-kB activity
# Procedure, shortened: as §1
# [4] = agonist: ODN 1826 (TLR9) 0.5 ug/mL
# [5] = agonist: Pam2CSK4 (TLR2/6) 0.1 ug/mL
# [6] = agonist: Pam3CSK4 (TLR2/1) 0.1 ug/mL
# [7] = cytotoxicity flag (confluency mask): not cytotoxic, agonist: Imiquimod (TLR7) […]
# [8] = cytotoxicity flag (confluency mask): not cytotoxic, agonist: MPLA (TLR4) […]
compound,measurement,setting,value
CCN(CC)Cc1ccc2cc(COC(=O)Nc3ccc(C(=O)NO)cc3)ccc2c1.Cl.O (library stock concentration (final ~1000-fold dilution): 10 mM),NF-kB SEAP reporter activity,[1]; agonist: LPS (TLR4) 0.1 ug/mL,7.02
same,NF-kB SEAP reporter activity,[1]; [4],0.922
same,NF-kB SEAP reporter activity,[1]; [5],1.87
same,NF-kB SEAP reporter activity,[1]; [6],1.04
COc1ccc(Cn2ccc3ccc(C(=O)NO)cc32)cc1 (library stock concentration (final ~1000-fold dilution): 10 mM),NF-kB SEAP reporter activity,[1]; agonist: LPS (TLR4) 0.1 ug/mL,0.996
same,NF-kB SEAP reporter activity,[1]; [4],0.62
same,NF-kB SEAP reporter activity,[1]; [5],0.788
same,NF-kB SEAP reporter activity,[1]; [6],0.588
CCN(CC)Cc1ccc2cc(COC(=O)Nc3ccc(C(=O)NO)cc3)ccc2c1.Cl.O,NF-kB SEAP reporter activity,[2]; [7],0.805
same,NF-kB SEAP reporter activity,[2]; [8],1.17
COCc1ccc(-c2ccc3ncc(C(N)=O)c(NC(C)C4CCOCC4)c3c2)cn1 (stereo not drawn) (library stock concentration (final ~1000-fold dilution): 10 mM),NF-kB SEAP reporter activity,[1]; agonist: LPS (TLR4) 0.1 ug/mL,1.75
same,NF-kB SEAP reporter activity,[1]; [4],1.19
same,NF-kB SEAP reporter activity,[1]; [5],1.45
same,NF-kB SEAP reporter activity,[1]; [6],2.13
COCc1ccc(-c2ccc3ncc(C(N)=O)c(NC(C)C4CCOCC4)c3c2)cn1 (stereo not drawn),NF-kB SEAP reporter activity,[2]; [7],0.993
same,NF-kB SEAP reporter activity,[2]; [8],1.35
O=S(=O)(NCCN1CCNCC1)c1ccc(NC2CCCCC2)c(NCc2ccccc2)c1,NF-kB SEAP reporter activity,"[2]; cytotoxicity flag (confluency mask): cytotoxic (confluency <70% of control), agonist: Imiquimod (TLR7) […]",1.27
same,NF-kB SEAP reporter activity,"[2]; cytotoxicity flag (confluency mask): cytotoxic (confluency <70% of control), agonist: MPLA (TLR4) […]",2.03
O=S(=O)(NCCN1CCNCC1)c1ccc(NC2CCCCC2)c(NCc2ccccc2)c1 (library stock concentration (final ~1000-fold dilution): 10 mM),NF-kB SEAP reporter activity,[3]; agonist: LPS (TLR4) 0.1 ug/mL,1.57
same,NF-kB SEAP reporter activity,[3]; [4],1.13
same,NF-kB SEAP reporter activity,[3]; [5],1.04
same,NF-kB SEAP reporter activity,[3]; [6],1.73
CN(C)CCCSC(=N)N.Cl.Cl (library stock concentration (final ~1000-fold dilution): 10 mM),NF-kB SEAP reporter activity,[1]; agonist: LPS (TLR4) 0.1 ug/mL,1.14
same,NF-kB SEAP reporter activity,[1]; [4],0.97
same,NF-kB SEAP reporter activity,[1]; [5],1.01
same,NF-kB SEAP reporter activity,[1]; [6],0.975
CN(C)CCCSC(=N)N.Cl.Cl,NF-kB SEAP reporter activity,[2]; [7],0.831
same,NF-kB SEAP reporter activity,[2]; [8],0.973
CC(C)CC(NC(=O)C1OC1C(=O)O)C(=O)NCCCCNC(=N)N (stereo not drawn) (library stock concentration (final ~1000-fold dilution): 10 mM),NF-kB SEAP reporter activity,[1]; agonist: LPS (TLR4) 0.1 ug/mL,0.999
same,NF-kB SEAP reporter activity,[1]; [4],1.01
same,NF-kB SEAP reporter activity,[1]; [5],1.12
same,NF-kB SEAP reporter activity,[1]; [6],1.12
CC(C)CC(NC(=O)C1OC1C(=O)O)C(=O)NCCCCNC(=N)N (stereo not drawn),NF-kB SEAP reporter activity,[2]; [7],0.971
same,NF-kB SEAP reporter activity,[2]; [8],1.11
CC(=O)C(=O)Oc1ccccc1C(=O)O,NF-kB SEAP reporter activity,[2]; [7],1.46
same,NF-kB SEAP reporter activity,[2]; [8],1.68
CC(=O)C(=O)Oc1ccccc1C(=O)O (library stock concentration (final ~1000-fold dilution): 10 mM),NF-kB SEAP reporter activity,[1]; agonist: LPS (TLR4) 0.1 ug/mL,1.07
same,NF-kB SEAP reporter activity,[1]; [4],1.04
same,NF-kB SEAP reporter activity,[1]; [5],0.887
same,NF-kB SEAP reporter activity,[1]; [6],1.12
O=S(=O)(N=Cc1c(O)ccc2ccccc12)c1cccs1,NF-kB SEAP reporter activity,[2]; [7],0.768
same,NF-kB SEAP reporter activity,[2]; [8],1.03
O=S(=O)(N=Cc1c(O)ccc2ccccc12)c1cccs1 (library stock concentration (final ~1000-fold dilution): 10 mM),NF-kB SEAP reporter activity,[1]; agonist: LPS (TLR4) 0.1 ug/mL,1.28
same,NF-kB SEAP reporter activity,[1]; [4],0.662
same,NF-kB SEAP reporter activity,[1]; [5],1.04
same,NF-kB SEAP reporter activity,[1]; [6],0.853
O=C(N/N=C/c1c(O)ccc2ccccc12)c1ccncc1 (library stock concentration (final ~1000-fold dilution): 10 mM),NF-kB SEAP reporter activity,[1]; agonist: LPS (TLR4) 0.1 ug/mL,2.18
same,NF-kB SEAP reporter activity,[1]; [4],2
same,NF-kB SEAP reporter activity,[1]; [5],1.15
same,NF-kB SEAP reporter activity,[1]; [6],1.92
O=C(N/N=C/c1c(O)ccc2ccccc12)c1ccncc1,NF-kB SEAP reporter activity,[2]; [7],2.57
same,NF-kB SEAP reporter activity,[2]; [8],1.75
NNC(=O)c1ccncc1,NF-kB SEAP reporter activity,[2]; [7],0.948
same,NF-kB SEAP reporter activity,[2]; [8],1.05
NNC(=O)c1ccncc1 (library stock concentration (final ~1000-fold dilution): 10 mM),NF-kB SEAP reporter activity,[1]; agonist: LPS (TLR4) 0.1 ug/mL,1.22
same,NF-kB SEAP reporter activity,[1]; [4],1.05
same,NF-kB SEAP reporter activity,[1]; [5],1.09
same,NF-kB SEAP reporter activity,[1]; [6],1.05
